Compound activity from PubChem BioAssay.
Sampled rows, rich in hits. Any-hit rate of the full collection: about 17%.
TDP1 cell noCPT: qHTS for Inhibitors of human tyrosyl-DNA phosphodiesterase 1 (TDP1): qHTS in cells in absence of CPT; DT40 Tdp1-/- hTDP1 cells, no CPT, ATP luminescence, 48 h; Potency, µM (doses to about 46.2 µM), for inactives: at the top dose activity change, negative = growth inhibition, most hits filed as inhibitors; 420,000 tested, 15% active; AID 686978, 2013; also: % is scaled to controls: 0 for no effect and ±100 for the full control effect; nearly all actives have a fitted effect of over 55% in size
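Readout: luminescence from CellTiter-Glo after 30 min in the dark at RT. Cells: DT40 Tdp1-/- with stable hTDP1, 400/well. Exposure: compounds alone, ≥48 hr, 37 °C.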
TGFb inhibitor: qHTS for Inhibitors of TGF-b; HepG2 CAGA-GFP TGF-b/SMAD3 reporter, GFP fluorescence, 18 h; TGF-beta stimulated, 500 pg/mL final; Potency, µM (highest dose often 46.1 µM), inactives show at the highest dose activity, negative = inhibition, actives largely listed as inhibitors; 410,000 tested, 1.2% active; AID 588855, 2011; also: % is scaled to controls: 0 for no effect and ±100 for the full control effect; nearly all actives have a fitted effect of over 65% in size
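First, reporter cells (HEPG2 CAGA-GFP) rested 2 h at 37 degrees C. Next, compounds were pinned in and TGF-beta added to 500 pg/mL final. After 18 h, GFP was imaged per cell and summed per well.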
ATXN viability: Viability Counterscreen for Primary qHTS for Inhibitors of ATXN expression; S2 cells (HEK-293 line with an ATXN2-luciferase reporter) viability, CellTiter-Fluor protease fluorescence, 24 h; Potency, µM (doses to about 56.7 µM), hits mostly cytotoxic; 400,000 tested, 0.49% active; also: nearly all actives have a fitted effect of over 40% in size
TDP1 cell CPT: qHTS for Inhibitors of human tyrosyl-DNA phosphodiesterase 1 (TDP1): qHTS in cells in presence of CPT | chicken DT40 Tdp1-/-;hTDP1 cells + 20 nM CPT, ATP luminescence, 48 h | Potency, µM (top dose mostly 46.2 µM), for inactives: top-dose activity change, negative = growth inhibition, hits mostly inhibitors | 420,000 tested, 12% active | AID 686979, 2013; also: % is scaled to controls: 0 for no effect and ±100 for the full control effect; nearly all actives have a fitted effect of over 55% in size
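Cell growth measured by CellTiter-Glo luminescence after a minimum 48 h, 37 C compound exposure with 20 nM CPT in Tdp1-knockout DT40 cells stably expressing hTDP1, seeded 400/well; qHTS titration format.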
ATXN2 expr inh: Primary qHTS for Inhibitors of ATXN expression | 360,000 tested, 0.72% active | Potency, µM (series often up to 57 µM), for inactives: top-dose activity change, negative = inhibition, actives largely listed as inhibitors | HEK-293 ATXN2-luciferase reporter, luminescence, 24 h | AID 1745845, 2022; also: % is scaled to controls: 0 for no effect and ±100 for the full control effect; nearly all actives have a fitted effect of over 55% in size
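ATXN2-luciferase reporter cells (luciferase flanked by upstream and downstream ATXN2 gene portions) were treated 24 h at 37 °C with compounds at up to 57 uM. SteadyGlo luminescence gave expression; GF-AFC fluorescence gave viability.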
HepG2 tox: qHTS for Inhibitors of TGF-b: Cytotox Counterscreen | HepG2 CAGA-GFP viability, ATP luminescence, 18 h | Potency, µM (titrated, usually from 46.1 µM), inactives show at the highest dose activity change, negative = cytotoxicity, actives largely listed as cytotoxic | 410,000 tested, 0.76% active
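HepG2 CAGA-GFP cells (1000/well, DMEM with 1% FBS) received compound, then TGF-beta at 500 pg/mL final, and were incubated 18 hours at 37 degrees C. Viability was read by CellTiter-Glo luminescence. Media-only wells were set as complete cell-killing and DMSO as no toxicity.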
The depositor's hits bear a star; [ ] = another dose, or the depositor's remark. Calls follow the shape of the dose curve; as a rule, active = well fitted curve in the direction sought with a large enough effect; inconclusive = small, poorly fitted or top-dose-only effect, or another doubt; inactive = no such curve, though single readings can be large; an effect the other way counts as inactive or inconclusive. Potency is read from the fitted curve at half-maximal effect.

Results for O=C(NCCCN1CCN(c2ccccc2F)CC1)Nc1ccc(F)cc1 ?
TDP1 cell noCPT: inconclusive; TGFb inhibitor: 4%; ATXN viability: inactive; TDP1 cell CPT: inconclusive; ATXN2 expr inh: -6%; HepG2 tox: -12%

What do the screens show for `NS(=O)(=O)c1ccc(NC(=O)CN2CCCN(S(=O)(=O)c3ccc(F)cc3)CC2)cc1`?
TDP1 cell noCPT: -28%; TGFb inhibitor: inconclusive; ATXN viability: inactive; TDP1 cell CPT: -7%; ATXN2 expr inh: -2%; HepG2 tox: 10%

Results for Cc1ccc(CNC(=O)Cn2c3ncccc3c(=O)n2-c2ccccc2)cc1 ?
TDP1 cell noCPT: -22%; TGFb inhibitor: inconclusive; ATXN viability: inactive; TDP1 cell CPT: inconclusive; ATXN2 expr inh: -15%; HepG2 tox: -27%

What do the screens show for `OCCNc1nc(N2CCN(c3ccccc3)CC2)nc2ccccc12`?
TDP1 cell noCPT: inconclusive; TGFb inhibitor: 9%; ATXN viability: inactive; TDP1 cell CPT: 23µM*; ATXN2 expr inh: -22%; HepG2 tox: -33%

How did O=C(c1ccc(Cl)cc1[N+](=O)[O-])N1CCN(c2ccccn2)CC1 do in these assays?
TDP1 cell noCPT: -3%; TGFb inhibitor: -30%; ATXN viability: inactive; TDP1 cell CPT: -6%; HepG2 tox: -6%

How did CC(=O)c1sc(N/N=C/c2cccc(O)c2)nc1C do in these assays?
TDP1 cell noCPT: 12µM*; TGFb inhibitor: -13%; ATXN viability: inactive; TDP1 cell CPT: 26µM*; ATXN2 expr inh: 56%; HepG2 tox: -10%

What do the screens show for `COc1ccc(C(=O)Nc2cccc(/C=C/c3nc4ccccc4c(=O)[nH]3)c2)cc1`?
TDP1 cell noCPT: 6.5µM*; TGFb inhibitor: inconclusive; TDP1 cell CPT: 9.2µM*; HepG2 tox: -76%

What do the screens show for `Cc1ccc2nc(CN(C)C(=O)[C@H]3O[C@@H](n4ccc(N)nc4=O)[C@H](O)[C@@H]3O)[nH]c2c1`?
TDP1 cell noCPT: 7%; TGFb inhibitor: 4%; ATXN viability: inactive; TDP1 cell CPT: 4%; ATXN2 expr inh: -6%; HepG2 tox: -1%

How did Fc1ccc(-c2n[nH]c(=S)n2Cc2ccccc2)cc1 do in these assays?
TDP1 cell noCPT: -3%; TGFb inhibitor: 0%; ATXN viability: inactive; TDP1 cell CPT: 13%; ATXN2 expr inh: -14%; HepG2 tox: -10%

How did CCCCC(=O)NCCc1c(Cc2ccccc2)[nH]c2ccccc12 do in these assays?
TDP1 cell noCPT: 18µM*; TDP1 cell CPT: inconclusive

How did CCc1ccc(-n2nc(C)c3c(C)cc(=O)n(CC(=O)Nc4ccccc4C(=O)OC)c32)cc1 do in these assays?
TDP1 cell noCPT: -4%; TGFb inhibitor: -10%; ATXN viability: inactive; TDP1 cell CPT: -15%; ATXN2 expr inh: inconclusive; HepG2 tox: 2%

How did Cc1ccc(Oc2c(C=O)c3ccccc3n2C)cc1 do in these assays?
TDP1 cell noCPT: inconclusive; TGFb inhibitor: 0%; ATXN viability: inactive; TDP1 cell CPT: 3.3µM*; ATXN2 expr inh: 1%; HepG2 tox: -24%

What do the screens show for `COc1ccc(NC(=O)CSc2cc(C)ccc2C)cn1`?
TDP1 cell noCPT: 16µM*; TGFb inhibitor: 0%; ATXN viability: inactive; TDP1 cell CPT: inconclusive; ATXN2 expr inh: -14%; HepG2 tox: -24%

What do the screens show for `O=C1OC(c2ccc3ccccc3c2O)(c2ccc3ccccc3c2O)c2ccccc21`?
TDP1 cell noCPT: 5.2µM*; TGFb inhibitor: inconclusive; TDP1 cell CPT: 5.8µM*; ATXN2 expr inh: inconclusive; HepG2 tox: -17%

What do the screens show for `O=C(c1cnn(-c2nccc(-c3ccccc3F)n2)c1C1CC1)N1CCN(CCO)CC1`?
TDP1 cell noCPT: -10%; ATXN viability: inactive; TDP1 cell CPT: 19%[9.04 µM]

What do the screens show for `CCOC(OCC)P(=O)(O)CCCNCc1ccc(Cl)c(Cl)c1`?
TDP1 cell noCPT: inconclusive; TDP1 cell CPT: -1%

Results for Cc1nn(C)c(C(=O)N/N=C/c2ccc(-c3ccccc3)cc2)c1Cl ?
TDP1 cell noCPT: -14%; TGFb inhibitor: inconclusive; ATXN viability: inconclusive; TDP1 cell CPT: -23%; ATXN2 expr inh: -18%; HepG2 tox: -27%

What do the screens show for `Cn1c(Oc2ccc(F)cc2F)c(C=O)c2ccccc21`?
TDP1 cell noCPT: inconclusive; TGFb inhibitor: -20%; ATXN viability: inactive; TDP1 cell CPT: -12%; ATXN2 expr inh: 1%; HepG2 tox: -19%

What do the screens show for `CC(/C=N\NC(=O)Cn1c(C)nc2ccccc21)=C\c1ccccc1`?
TDP1 cell noCPT: 8.2µM*; TGFb inhibitor: -19%; ATXN viability: inconclusive; TDP1 cell CPT: 8.2µM*; ATXN2 expr inh: inconclusive; HepG2 tox: -12%

What do the screens show for `Cc1ccc2cc3cc(C(=O)Nc4ccc(F)cc4Cl)oc3nc2c1`?
TDP1 cell noCPT: inconclusive; TGFb inhibitor: -7%; TDP1 cell CPT: inconclusive; HepG2 tox: -7%
